# Reference: the supplement of paper PMC4466140
# Columns and labels:
# Experiment in all cases: SPOT peptide array binding signal intensity (averaged, normalized) (arbitrary units (background-subtracted, floor 0; scale differs between SH3 domains)); higher = stronger binding of the SH3 domain to the peptide
# AgAbp1 = biological target: AgAbp1
# Procedure, shortened: (§1)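 E. coli BL21(DE3) was used to express GST-fused SH3 domains from four yeast species, which were then purified on glutathione Sepharose. These were incubated at 10 μg/ml in TBS-based blocking buffer overnight at 4°C on cellulose membranes carrying synthetic 15-mer peptides, in which cysteines were replaced by serines. Binding signal is the replicate average of normalized, background-subtracted spot intensity, in arbitrary units that differ between domains.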
# AgBbc1 = biological target: AgBbc1
# Procedure, shortened: as §1
# AgBem1-D1 = biological target: AgBem1-D1
# Procedure, shortened: as §1
# AgBzz1-D1 = biological target: AgBzz1-D1
# Procedure, shortened: as §1
# AgBzz1-D2 = biological target: AgBzz1-D2
# Procedure, shortened: as §1
# AgCyk3 = biological target: AgCyk3
# Procedure, shortened: as §1
# AgFus1 = biological target: AgFus1
# Procedure, shortened: as §1
# AgHof1 = biological target: AgHof1
# Procedure, shortened: as §1
# AgHse1 = biological target: AgHse1
# Procedure, shortened: as §1
# AgLsb1 = biological target: AgLsb1
# Procedure, shortened: as §1
# AgLsb4 = biological target: AgLsb4
# Procedure, shortened: as §1
# AgMyo5 = biological target: AgMyo5
# Procedure, shortened: as §1
# AgNbp2 = biological target: AgNbp2
# Procedure, shortened: as §1
# AgRvs167 = biological target: AgRvs167
# Procedure, shortened: as §1
# AgSho1 = biological target: AgSho1
# Procedure, shortened: as §1
# AgSla1-D1-D2 = biological target: AgSla1-D1-D2
# Procedure, shortened: as §1
# AgSla1-D3 = biological target: AgSla1-D3
# Procedure, shortened: as §1
# CaAbp1-D1 = biological target: CaAbp1-D1
# Procedure, shortened: as §1
# CaAbp1-D2 = biological target: CaAbp1-D2
# Procedure, shortened: as §1
# CaBbc1 = biological target: CaBbc1
# Procedure, shortened: as §1
# CaBem1-D1 = biological target: CaBem1-D1
# Procedure, shortened: as §1
# CaBzz1-D1 = biological target: CaBzz1-D1
# Procedure, shortened: as §1
# CaBzz1-D2 = biological target: CaBzz1-D2
# Procedure, shortened: as §1
# CaCyk3 = biological target: CaCyk3
# Procedure, shortened: as §1
# CaFus1 = biological target: CaFus1
# Procedure, shortened: as §1
# CaHof1 = biological target: CaHof1
# Procedure, shortened: as §1
# CaHse1 = biological target: CaHse1
# Procedure, shortened: as §1
# CaLsb1 = biological target: CaLsb1
# Procedure, shortened: as §1
# CaLsb4 = biological target: CaLsb4
# Procedure, shortened: as §1
# CaMyo5 = biological target: CaMyo5
# Procedure, shortened: as §1
# CaNbp2 = biological target: CaNbp2
# Procedure, shortened: as §1
# CaRvs167 = biological target: CaRvs167
# Procedure, shortened: as §1
# CaRvs167-3 = biological target: CaRvs167-3
# Procedure, shortened: as §1
# CaSho1 = biological target: CaSho1
# Procedure, shortened: as §1
# CaSla1-D1-D2 = biological target: CaSla1-D1-D2
# Procedure, shortened: as §1
# CaSla1-D3 = biological target: CaSla1-D3
# Procedure, shortened: as §1
# ScAbp1 = biological target: ScAbp1
# Procedure, shortened: as §1
# ScBbc1 = biological target: ScBbc1
# Procedure, shortened: as §1
# ScBem1-D1 = biological target: ScBem1-D1
# Procedure, shortened: as §1
# ScBzz1-D1 = biological target: ScBzz1-D1
# Procedure, shortened: as §1
# ScBzz1-D2 = biological target: ScBzz1-D2
# Procedure, shortened: as §1
# ScCyk3 = biological target: ScCyk3
# Procedure, shortened: as §1
# ScFus1 = biological target: ScFus1
# Procedure, shortened: as §1
# ScHof1 = biological target: ScHof1
# Procedure, shortened: as §1
# ScHse1 = biological target: ScHse1
# Procedure, shortened: as §1
# ScLsb1 = biological target: ScLsb1
# Procedure, shortened: as §1
# ScLsb2 = biological target: ScLsb2
# Procedure, shortened: as §1
# ScLsb3 = biological target: ScLsb3
# Procedure, shortened: as §1
# ScLsb4 = biological target: ScLsb4
# Procedure, shortened: as §1
# ScMyo3 = biological target: ScMyo3
# Procedure, shortened: as §1
# ScMyo5 = biological target: ScMyo5
# Procedure, shortened: as §1
# ScNbp2 = biological target: ScNbp2
# Procedure, shortened: as §1
# ScPex13 = biological target: ScPex13
# Procedure, shortened: as §1
# ScRvs167 = biological target: ScRvs167
# Procedure, shortened: as §1
# ScSho1 = biological target: ScSho1
# Procedure, shortened: as §1
# ScSla1-D1-D2 = biological target: ScSla1-D1-D2
# Procedure, shortened: as §1
# ScSla1-D3 = biological target: ScSla1-D3
# Procedure, shortened: as §1
# SpAbp1-D1 = biological target: SpAbp1-D1
# Procedure, shortened: as §1
# SpBbc1 = biological target: SpBbc1
# Procedure, shortened: as §1
# SpBzz1-D1 = biological target: SpBzz1-D1
# Procedure, shortened: as §1
# SpBzz1-D2 = biological target: SpBzz1-D2
# Procedure, shortened: as §1
# SpCyk3 = biological target: SpCyk3
# Procedure, shortened: as §1
# SpHof1 = biological target: SpHof1
# Procedure, shortened: as §1
# SpHof1-2 = biological target: SpHof1-2
# Procedure, shortened: as §1
# SpHof1-3 = biological target: SpHof1-3
# Procedure, shortened: as §1
# SpHse1 = biological target: SpHse1
# Procedure, shortened: as §1
# SpLsb1 = biological target: SpLsb1
# Procedure, shortened: as §1
# SpLsb4 = biological target: SpLsb4
# Procedure, shortened: as §1
# SpMyo1 = biological target: SpMyo1
# Procedure, shortened: as §1
# SpNbp2 = biological target: SpNbp2
# Procedure, shortened: as §1
# SpPex13 = biological target: SpPex13
# Procedure, shortened: as §1
# SpRvs167 = biological target: SpRvs167
# Procedure, shortened: as §1
# SpSla1-D1-D2 = biological target: SpSla1-D1-D2
# Procedure, shortened: as §1
# SpSla1-D3 = biological target: SpSla1-D3
# Procedure, shortened: as §1
binder,measurement,setting,value
STPQTMRQAPKRPDA,SPOT peptide array binding signal intensity,AgAbp1,≤ 0
same,SPOT peptide array binding signal intensity,AgBbc1,206
same,SPOT peptide array binding signal intensity,AgBem1-D1,540
same,SPOT peptide array binding signal intensity,AgBzz1-D1,10
same,SPOT peptide array binding signal intensity,AgBzz1-D2,20
same,SPOT peptide array binding signal intensity,AgCyk3,≤ 0
same,SPOT peptide array binding signal intensity,AgFus1,34.5
same,SPOT peptide array binding signal intensity,AgHof1,10.5
same,SPOT peptide array binding signal intensity,AgHse1,122
same,SPOT peptide array binding signal intensity,AgLsb1,6.5
same,SPOT peptide array binding signal intensity,AgLsb4,≤ 0
same,SPOT peptide array binding signal intensity,AgMyo5,6
same,SPOT peptide array binding signal intensity,AgNbp2,1030
same,SPOT peptide array binding signal intensity,AgRvs167,0.833
same,SPOT peptide array binding signal intensity,AgSho1,25
same,SPOT peptide array binding signal intensity,AgSla1-D1-D2,4
same,SPOT peptide array binding signal intensity,AgSla1-D3,0.5
same,SPOT peptide array binding signal intensity,CaAbp1-D1,≤ 0
same,SPOT peptide array binding signal intensity,CaAbp1-D2,13
same,SPOT peptide array binding signal intensity,CaBbc1,1170
same,SPOT peptide array binding signal intensity,CaBem1-D1,174
same,SPOT peptide array binding signal intensity,CaBzz1-D1,532
same,SPOT peptide array binding signal intensity,CaBzz1-D2,105
same,SPOT peptide array binding signal intensity,CaCyk3,29
same,SPOT peptide array binding signal intensity,CaFus1,202
same,SPOT peptide array binding signal intensity,CaHof1,≤ 0
same,SPOT peptide array binding signal intensity,CaHse1,83
same,SPOT peptide array binding signal intensity,CaLsb1,0.5
same,SPOT peptide array binding signal intensity,CaLsb4,283
same,SPOT peptide array binding signal intensity,CaMyo5,88
same,SPOT peptide array binding signal intensity,CaNbp2,653
same,SPOT peptide array binding signal intensity,CaRvs167,28.8
same,SPOT peptide array binding signal intensity,CaRvs167-3,1
same,SPOT peptide array binding signal intensity,CaSho1,100
same,SPOT peptide array binding signal intensity,CaSla1-D1-D2,198
same,SPOT peptide array binding signal intensity,CaSla1-D3,225
same,SPOT peptide array binding signal intensity,ScAbp1,2.5
same,SPOT peptide array binding signal intensity,ScBbc1,49.5
same,SPOT peptide array binding signal intensity,ScBem1-D1,8.5
same,SPOT peptide array binding signal intensity,ScBzz1-D1,3
same,SPOT peptide array binding signal intensity,ScBzz1-D2,26
same,SPOT peptide array binding signal intensity,ScCyk3,≤ 0
same,SPOT peptide array binding signal intensity,ScFus1,39
same,SPOT peptide array binding signal intensity,ScHof1,≤ 0
same,SPOT peptide array binding signal intensity,ScHse1,72
same,SPOT peptide array binding signal intensity,ScLsb1,5.5
same,SPOT peptide array binding signal intensity,ScLsb2,5
same,SPOT peptide array binding signal intensity,ScLsb3,300
same,SPOT peptide array binding signal intensity,ScLsb4,35
same,SPOT peptide array binding signal intensity,ScMyo3,196
same,SPOT peptide array binding signal intensity,ScMyo5,72.5
same,SPOT peptide array binding signal intensity,ScNbp2,2290
same,SPOT peptide array binding signal intensity,ScPex13,339
same,SPOT peptide array binding signal intensity,ScRvs167,39.7
same,SPOT peptide array binding signal intensity,ScSho1,171
same,SPOT peptide array binding signal intensity,ScSla1-D1-D2,736
same,SPOT peptide array binding signal intensity,ScSla1-D3,540
same,SPOT peptide array binding signal intensity,SpAbp1-D1,≤ 0
same,SPOT peptide array binding signal intensity,SpBbc1,5
same,SPOT peptide array binding signal intensity,SpBzz1-D1,116
TPTSGPPLLPPRNTM,SPOT peptide array binding signal intensity,CaNbp2,21
same,SPOT peptide array binding signal intensity,CaRvs167,2460
same,SPOT peptide array binding signal intensity,CaRvs167-3,≤ 0
same,SPOT peptide array binding signal intensity,CaSho1,5.5
same,SPOT peptide array binding signal intensity,CaSla1-D1-D2,185
same,SPOT peptide array binding signal intensity,CaSla1-D3,23.8
same,SPOT peptide array binding signal intensity,ScAbp1,≤ 0
same,SPOT peptide array binding signal intensity,ScBbc1,1
same,SPOT peptide array binding signal intensity,ScBem1-D1,≤ 0
same,SPOT peptide array binding signal intensity,ScBzz1-D1,3
same,SPOT peptide array binding signal intensity,ScBzz1-D2,≤ 0
same,SPOT peptide array binding signal intensity,ScCyk3,2
same,SPOT peptide array binding signal intensity,ScFus1,≤ 0
same,SPOT peptide array binding signal intensity,ScHof1,8
same,SPOT peptide array binding signal intensity,ScHse1,≤ 0
same,SPOT peptide array binding signal intensity,ScLsb1,1070
same,SPOT peptide array binding signal intensity,ScLsb2,65.5
same,SPOT peptide array binding signal intensity,ScLsb3,6040
same,SPOT peptide array binding signal intensity,ScLsb4,6540
same,SPOT peptide array binding signal intensity,ScMyo3,538
same,SPOT peptide array binding signal intensity,ScMyo5,80
same,SPOT peptide array binding signal intensity,ScNbp2,≤ 0
same,SPOT peptide array binding signal intensity,ScPex13,1680
same,SPOT peptide array binding signal intensity,ScRvs167,2570
same,SPOT peptide array binding signal intensity,ScSho1,1.5
same,SPOT peptide array binding signal intensity,ScSla1-D1-D2,268
same,SPOT peptide array binding signal intensity,ScSla1-D3,51.5
same,SPOT peptide array binding signal intensity,SpAbp1-D1,3
same,SPOT peptide array binding signal intensity,SpBbc1,≤ 0
same,SPOT peptide array binding signal intensity,SpBzz1-D1,176
same,SPOT peptide array binding signal intensity,SpBzz1-D2,1
same,SPOT peptide array binding signal intensity,SpCyk3,4.5
same,SPOT peptide array binding signal intensity,SpHof1,12.5
same,SPOT peptide array binding signal intensity,SpHof1-2,19
same,SPOT peptide array binding signal intensity,SpHof1-3,18.8
same,SPOT peptide array binding signal intensity,SpHse1,31.5
same,SPOT peptide array binding signal intensity,SpLsb1,1190
same,SPOT peptide array binding signal intensity,SpLsb4,6300
same,SPOT peptide array binding signal intensity,SpMyo1,156
same,SPOT peptide array binding signal intensity,SpNbp2,≤ 0
same,SPOT peptide array binding signal intensity,SpPex13,84.5
same,SPOT peptide array binding signal intensity,SpRvs167,2660
same,SPOT peptide array binding signal intensity,SpSla1-D1-D2,3
same,SPOT peptide array binding signal intensity,SpSla1-D3,4.5
